# In the supplement of paper PMC11732987, “Enantioselective OTUD7B fragment discovery through chemoproteomics screening and high-throughput optimisation” (Communications Chemistry, 2025):
# Values without a mark were called inactive.
# Tests used:
# Test in all cases: log2 ratio of Biotin-Ahx-Ub-VS probe labelling (fragment/DMSO); higher = less target engagement (more negative = stronger competition), active = hit call of the paper (q ≤ 0.05, log2 ratio ≤ -1)
# Details in all cases: compound concentration: 200 uM; treatment time: 3 h
# OTUD6B = molecular target: T1, OTUD6B (UniProt Q8N6M0)
# T1 sequence (whole entry): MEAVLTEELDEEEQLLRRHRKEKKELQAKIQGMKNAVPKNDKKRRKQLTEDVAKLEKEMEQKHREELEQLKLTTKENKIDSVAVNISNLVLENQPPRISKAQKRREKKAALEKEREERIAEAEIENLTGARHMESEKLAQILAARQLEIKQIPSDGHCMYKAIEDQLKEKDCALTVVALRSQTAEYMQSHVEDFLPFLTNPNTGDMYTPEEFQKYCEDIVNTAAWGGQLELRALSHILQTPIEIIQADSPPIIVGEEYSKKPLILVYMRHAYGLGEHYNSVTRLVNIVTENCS
# Procedure, shortened: (§1)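 Fragment (200 µM) or vehicle was incubated for 3 h with triplicate HEK293T lysate samples of 495 µg, which were then treated with Biotin-Ahx-Ub-VS at 0.5 µM final for 1 h. Labelled DUBs were enriched on NeutrAvidin, digested with LysC and trypsin, and analysed by diaPASEF LC-MS/MS. Values are average log2 fragment/vehicle ratios from an unpaired t-test on global-median-normalised Spectronaut label-free quantities, using proteins with ≥2 unique peptides.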
# OTUD7B = molecular target: T2, OTUD7B (UniProt Q6GQQ9)
# T2 sequence (whole entry): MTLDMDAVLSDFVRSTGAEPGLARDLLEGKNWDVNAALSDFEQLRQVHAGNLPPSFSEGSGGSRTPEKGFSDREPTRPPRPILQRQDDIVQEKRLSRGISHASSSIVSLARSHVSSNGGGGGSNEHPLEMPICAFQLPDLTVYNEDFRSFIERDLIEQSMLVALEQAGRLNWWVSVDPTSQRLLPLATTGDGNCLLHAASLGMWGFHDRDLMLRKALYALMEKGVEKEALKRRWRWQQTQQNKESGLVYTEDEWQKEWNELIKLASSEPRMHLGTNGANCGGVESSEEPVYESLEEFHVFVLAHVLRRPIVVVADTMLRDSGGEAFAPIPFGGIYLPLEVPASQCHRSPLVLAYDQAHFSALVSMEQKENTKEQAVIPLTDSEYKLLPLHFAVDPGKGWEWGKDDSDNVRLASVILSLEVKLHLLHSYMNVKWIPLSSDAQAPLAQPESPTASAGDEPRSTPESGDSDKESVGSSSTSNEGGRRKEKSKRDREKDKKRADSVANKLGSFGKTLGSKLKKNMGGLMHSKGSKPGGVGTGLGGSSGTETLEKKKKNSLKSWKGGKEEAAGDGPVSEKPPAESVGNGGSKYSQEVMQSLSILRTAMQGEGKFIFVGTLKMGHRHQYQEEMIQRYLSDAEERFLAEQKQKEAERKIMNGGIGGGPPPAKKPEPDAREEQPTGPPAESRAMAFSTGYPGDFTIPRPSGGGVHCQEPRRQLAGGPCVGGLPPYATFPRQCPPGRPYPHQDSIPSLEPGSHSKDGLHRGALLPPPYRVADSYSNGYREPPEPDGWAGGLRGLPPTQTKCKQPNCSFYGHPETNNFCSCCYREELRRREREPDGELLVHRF
# Procedure, shortened: as §1
# PRPF8 = PRPF8 (UniProt Q6P2Q9)
# Procedure, shortened: as §1
# PSMD7 = molecular target: T3, PSMD7 (UniProt P51665)
# T3 sequence (whole entry): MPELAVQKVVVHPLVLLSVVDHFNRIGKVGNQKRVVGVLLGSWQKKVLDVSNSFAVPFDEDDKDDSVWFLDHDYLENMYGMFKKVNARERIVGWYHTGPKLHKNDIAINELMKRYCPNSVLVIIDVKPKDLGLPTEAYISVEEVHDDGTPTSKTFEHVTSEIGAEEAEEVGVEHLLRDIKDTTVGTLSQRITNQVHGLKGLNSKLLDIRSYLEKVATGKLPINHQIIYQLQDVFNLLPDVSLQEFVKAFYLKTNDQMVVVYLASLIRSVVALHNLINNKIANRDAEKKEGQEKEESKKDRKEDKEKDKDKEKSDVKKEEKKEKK
# Procedure, shortened: as §1
# UCHL1 = UCHL1 (UniProt P09936)
# UCHL1, sequence (P09936 whole entry, looked up): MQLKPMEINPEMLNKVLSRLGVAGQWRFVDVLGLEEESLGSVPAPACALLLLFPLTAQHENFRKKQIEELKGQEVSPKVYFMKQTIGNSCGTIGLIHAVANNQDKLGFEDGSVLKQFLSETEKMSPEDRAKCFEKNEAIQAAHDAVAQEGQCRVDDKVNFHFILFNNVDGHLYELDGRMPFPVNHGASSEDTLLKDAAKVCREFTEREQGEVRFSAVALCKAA
# Procedure, shortened: as §1
# UCHL3 = molecular target: T4, UCHL3 (UniProt P15374)
# T4 sequence (whole entry): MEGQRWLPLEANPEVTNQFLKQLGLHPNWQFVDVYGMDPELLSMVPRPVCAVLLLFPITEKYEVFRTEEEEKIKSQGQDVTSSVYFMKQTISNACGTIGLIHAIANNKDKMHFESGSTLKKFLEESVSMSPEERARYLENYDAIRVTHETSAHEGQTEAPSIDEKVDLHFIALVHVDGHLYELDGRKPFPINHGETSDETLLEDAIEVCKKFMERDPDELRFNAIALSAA
# Procedure, shortened: as §1
# UCHL5 = molecular target: T5, UCHL5 (UniProt Q9Y5K5)
# T5 sequence (whole entry): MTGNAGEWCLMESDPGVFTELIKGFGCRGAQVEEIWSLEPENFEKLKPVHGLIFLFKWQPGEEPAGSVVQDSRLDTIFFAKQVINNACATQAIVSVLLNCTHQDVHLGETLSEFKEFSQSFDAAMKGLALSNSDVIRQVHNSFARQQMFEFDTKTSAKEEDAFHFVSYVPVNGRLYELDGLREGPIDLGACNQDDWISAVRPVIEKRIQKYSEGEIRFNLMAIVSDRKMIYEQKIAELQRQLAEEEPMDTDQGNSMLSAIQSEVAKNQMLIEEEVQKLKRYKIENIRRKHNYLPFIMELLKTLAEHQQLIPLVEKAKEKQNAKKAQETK
# Procedure, shortened: as §1
# USP10 = USP10 (UniProt Q14694)
# USP10, sequence (Q14694 whole entry): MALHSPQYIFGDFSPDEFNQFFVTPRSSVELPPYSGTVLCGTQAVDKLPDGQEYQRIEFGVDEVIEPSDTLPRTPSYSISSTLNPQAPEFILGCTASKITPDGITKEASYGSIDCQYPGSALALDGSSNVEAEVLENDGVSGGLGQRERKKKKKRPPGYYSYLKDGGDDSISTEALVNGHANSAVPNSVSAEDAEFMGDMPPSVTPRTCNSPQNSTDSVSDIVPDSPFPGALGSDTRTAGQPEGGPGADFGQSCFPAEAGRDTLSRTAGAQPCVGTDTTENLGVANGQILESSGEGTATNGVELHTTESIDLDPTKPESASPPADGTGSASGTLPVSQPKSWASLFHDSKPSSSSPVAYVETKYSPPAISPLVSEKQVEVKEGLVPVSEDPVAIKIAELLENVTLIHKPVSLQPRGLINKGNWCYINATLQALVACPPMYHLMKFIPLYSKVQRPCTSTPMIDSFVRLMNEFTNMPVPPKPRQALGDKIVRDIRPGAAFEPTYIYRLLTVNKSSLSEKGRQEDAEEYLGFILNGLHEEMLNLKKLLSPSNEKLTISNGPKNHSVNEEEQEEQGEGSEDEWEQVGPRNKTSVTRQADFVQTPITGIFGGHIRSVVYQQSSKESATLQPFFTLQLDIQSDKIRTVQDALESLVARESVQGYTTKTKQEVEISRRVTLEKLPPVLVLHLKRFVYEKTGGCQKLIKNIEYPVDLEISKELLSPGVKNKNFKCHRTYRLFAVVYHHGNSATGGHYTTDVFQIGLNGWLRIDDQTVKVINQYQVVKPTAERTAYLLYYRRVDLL
# Procedure, shortened: as §1
# USP15 = molecular target: T6, USP15 (UniProt Q9Y4E8)
# T6 sequence (whole entry): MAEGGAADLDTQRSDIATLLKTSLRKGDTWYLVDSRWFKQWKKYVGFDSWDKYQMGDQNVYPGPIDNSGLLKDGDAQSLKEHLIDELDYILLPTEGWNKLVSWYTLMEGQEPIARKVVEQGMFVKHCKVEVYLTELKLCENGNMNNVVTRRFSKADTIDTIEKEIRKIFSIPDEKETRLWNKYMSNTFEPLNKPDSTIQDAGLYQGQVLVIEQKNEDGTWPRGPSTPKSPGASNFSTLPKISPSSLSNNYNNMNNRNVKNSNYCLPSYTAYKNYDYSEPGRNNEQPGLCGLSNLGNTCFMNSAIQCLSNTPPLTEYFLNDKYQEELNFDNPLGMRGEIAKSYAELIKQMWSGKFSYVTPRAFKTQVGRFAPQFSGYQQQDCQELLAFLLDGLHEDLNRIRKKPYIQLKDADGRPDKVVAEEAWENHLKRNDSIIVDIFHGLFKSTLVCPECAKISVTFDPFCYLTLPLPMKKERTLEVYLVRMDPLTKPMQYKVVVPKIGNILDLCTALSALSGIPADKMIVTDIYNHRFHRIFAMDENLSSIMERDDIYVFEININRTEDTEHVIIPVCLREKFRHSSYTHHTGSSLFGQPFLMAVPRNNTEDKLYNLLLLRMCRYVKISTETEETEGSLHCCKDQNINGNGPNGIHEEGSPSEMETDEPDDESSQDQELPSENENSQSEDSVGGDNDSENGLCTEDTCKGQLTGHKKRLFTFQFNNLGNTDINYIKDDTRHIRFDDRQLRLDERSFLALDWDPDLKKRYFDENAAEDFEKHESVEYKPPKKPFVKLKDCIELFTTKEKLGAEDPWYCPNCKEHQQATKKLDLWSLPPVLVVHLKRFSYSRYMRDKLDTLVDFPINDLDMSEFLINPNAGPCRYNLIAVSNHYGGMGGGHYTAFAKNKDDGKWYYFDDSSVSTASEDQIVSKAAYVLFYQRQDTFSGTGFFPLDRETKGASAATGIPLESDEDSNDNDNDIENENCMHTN
# Procedure, shortened: as §1
# USP16 = USP16 (UniProt Q9Y5T5)
# USP16, sequence (Q9Y5T5 whole entry, looked up): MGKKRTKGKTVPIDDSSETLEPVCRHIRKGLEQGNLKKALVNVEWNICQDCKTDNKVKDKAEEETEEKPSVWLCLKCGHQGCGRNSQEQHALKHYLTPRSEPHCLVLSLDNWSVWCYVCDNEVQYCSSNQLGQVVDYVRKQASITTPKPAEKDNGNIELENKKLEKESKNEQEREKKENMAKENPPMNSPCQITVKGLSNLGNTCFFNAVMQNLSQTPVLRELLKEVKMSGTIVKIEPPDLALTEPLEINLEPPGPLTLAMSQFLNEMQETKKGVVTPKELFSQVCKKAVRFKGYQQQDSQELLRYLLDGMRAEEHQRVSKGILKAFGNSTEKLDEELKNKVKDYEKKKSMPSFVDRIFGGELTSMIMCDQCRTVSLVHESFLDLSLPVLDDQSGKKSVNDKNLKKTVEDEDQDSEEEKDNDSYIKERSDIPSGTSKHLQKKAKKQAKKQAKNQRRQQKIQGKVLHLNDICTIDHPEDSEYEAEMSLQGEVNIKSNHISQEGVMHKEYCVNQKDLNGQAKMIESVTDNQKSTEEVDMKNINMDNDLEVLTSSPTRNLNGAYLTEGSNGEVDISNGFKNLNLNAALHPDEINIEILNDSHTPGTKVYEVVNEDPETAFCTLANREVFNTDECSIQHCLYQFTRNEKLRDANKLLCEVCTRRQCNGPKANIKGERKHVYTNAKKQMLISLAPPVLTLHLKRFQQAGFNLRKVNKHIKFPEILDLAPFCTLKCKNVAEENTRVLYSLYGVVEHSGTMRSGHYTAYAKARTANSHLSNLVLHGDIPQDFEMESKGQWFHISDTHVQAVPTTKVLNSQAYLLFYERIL
# Procedure, shortened: as §1
structure (smiles),measurement,setting,value
Cc1cccc(N2CCC(NC(=O)CCl)C2=O)c1 (stereo not given),log2 ratio of Biotin-Ahx-Ub-VS probe labelling,OTUD6B,-0.339
same,log2 ratio of Biotin-Ahx-Ub-VS probe labelling,OTUD7B,-1.61 (active)
same,log2 ratio of Biotin-Ahx-Ub-VS probe labelling,PRPF8,-0.232
same,log2 ratio of Biotin-Ahx-Ub-VS probe labelling,PSMD7,-0.248
same,log2 ratio of Biotin-Ahx-Ub-VS probe labelling,UCHL1,-1.87 (active)
same,log2 ratio of Biotin-Ahx-Ub-VS probe labelling,UCHL3,0.0361
same,log2 ratio of Biotin-Ahx-Ub-VS probe labelling,UCHL5,-0.503
same,log2 ratio of Biotin-Ahx-Ub-VS probe labelling,USP10,-0.133
same,log2 ratio of Biotin-Ahx-Ub-VS probe labelling,USP15,-0.299
same,log2 ratio of Biotin-Ahx-Ub-VS probe labelling,USP16,-0.021
